{
  "source": "PubChem BioAssay (EPA / NIEHS)",
  "note": "Inconclusive results are not listed. More than one record can exist for a structure, and the calls need not agree. The source made the active and inactive calls. Rule for the calls: active = hit-call score of the fitted dose curve at least 0.9, where 1 is the maximum; inconclusive = response in the unintended direction; inactive = score below 0.9.",
  "data": [
    {"biological_target": "Luciferin 4-monooxygenase (Photinus pyralis) (UniProt P08659)", "sequence (P08659 whole entry, looked up)": "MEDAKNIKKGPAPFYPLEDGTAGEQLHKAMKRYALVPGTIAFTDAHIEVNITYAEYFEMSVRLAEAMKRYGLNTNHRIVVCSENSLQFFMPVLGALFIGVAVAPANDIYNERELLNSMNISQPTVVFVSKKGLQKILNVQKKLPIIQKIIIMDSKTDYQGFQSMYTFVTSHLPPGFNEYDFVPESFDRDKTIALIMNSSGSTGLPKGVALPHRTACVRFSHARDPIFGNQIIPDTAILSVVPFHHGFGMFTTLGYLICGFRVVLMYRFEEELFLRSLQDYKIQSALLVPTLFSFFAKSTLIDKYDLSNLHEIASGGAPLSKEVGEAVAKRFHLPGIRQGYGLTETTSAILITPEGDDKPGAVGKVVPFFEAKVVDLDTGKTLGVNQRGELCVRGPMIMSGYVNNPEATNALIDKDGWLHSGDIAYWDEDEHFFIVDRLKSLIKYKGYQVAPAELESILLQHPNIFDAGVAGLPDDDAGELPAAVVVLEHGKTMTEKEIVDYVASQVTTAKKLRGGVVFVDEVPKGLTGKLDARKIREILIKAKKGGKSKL", "test": "CCTE_Simmons_QuantiLum_inhib_2: CCTE's Firefly Luciferase Inhibition Assay, Simmons Lab (AID 2283767);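 for AC50: potency for inhibitors that lower luciferase luminescence relative to DMSO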", "method": "CCTE_Simmons_QuantiLum_inhib_2 is a biochemical, single-readout assay that uses purified luciferase enzyme in a cell-free assay.Measurements were taken 0.5 hour after chemical dosing in a 384-well plate.CCTE_Simmons_QuantiLum_inhib_2 is the assay component measured from the CCTE_Simmons_QuantiLum_inhib_2 assay. It is designed to make measurements of enzyme activity, a form of enzyme reporter, as detected with bioluminescence signals by Luciferase-coupled Quantilum levels technology. This is a secondary assay to CCTE_Simmons_AUR_TPO to evaluate nonspecific enzyme inhibition.Data from the assay component CCTE_Simmons_QuantiLum_inhib_2 was analyzed at the endpoint, CCTE_Simmons_QuantiLum_inhib_2, in the positive analysis fitting direction relative to DMSO as the negative control and baseline of activity. Using a type of enzyme reporter, measures of enzyme activity for loss-of-signal activity can be used to understand inhibition of firefly luciferase. This is an assay endpoint to indicate nonspecific protein inhibition for comparison to aeid 1508 for thyroperoxidase inhibition. To generalize the intended target to other relatable targets, this assay endpoint is annotated to the oxidoreductase intended target family, where the subfamily is monooxygenase.\nQuanti-Lum recombinant luciferase (Promega; Madison, Wisconsin) was diluted to 76.9 ng/ml with 200mM potassium phosphate buffer supplemented with 1 mg/ml bovine serum albumin and 65ul (5ng recombinant luciferase) per well was dispensed into opaque, white 384-well plates (Greiner, BioExpress) using an automated liquid handler (BioTek MicroFlo) with a plastic 5 ul tubing cassette. Test compounds were administered using the HDRT as described earlier to achieve a 0.5% final DMSO concentration. Microplates were incubated at 37C in the dark for 30min to mimic the AUR-TPO assay conditions. Luciferase detection reagent (25 ul per well; 9.2 mM dithiothreitol, 75uM Coenzyme A, 147uM dATP, 150uM D-luciferin, 8.9 mM Tricine, 297uM (MgCO3)4.Mg(OH)2.5H20, 742uM MgSO4, 27.8uM EDTA, pH 7.8, final assay concentrations) was then added using a BMG Clariostar plate reader equipped with syringe injectors (BMG LabTech; GmbH). Plates were read using a kinetic luminescence protocol (top read) whereby each well was individually injected with luciferase detection reagent immediately prior to measurement. Three biological replicates of technical singles were run for every chemical concentration tested. A titrated range of LUCINH2 served as a positive control on each plate of the luciferase inhibition screening assay. Test chemicals were administered as a titrated series of 8 concentrations from 5 nM up to 87.5 uM [final] for 30 minutes prior to single endpoint detection. Dimethylsulfoxide [DMSO] was used as the vehicle control. Luciferase Inhibitor I [2-(5-(2-Methoxyphenyl)-1,2,4-oxadiazol-3-yl)pyridine] was used as the positive control and was administered as a titrated series of 8 concentrations from 1 nM up to 100 uM [final].", "values": [
      {"compound": "CCc1cccc(O)c1", "AC50": "55.2 µM (active)"},
      {"compound": "CC(=O)Nc1cc(S(=O)(=O)O)cc2cc(S(=O)(=O)O)c(N=Nc3ccccc3)c(O)c12", "AC50": "21.2 µM (active)"},
      {"compound": "c1ccc2scnc2c1", "AC50": "31.7 µM (active)", "outcome": "inactive"},
      {"compound": "CC/C(=C(\\c1ccccc1)c1ccc(OCCN(C)C)cc1)c1ccccc1", "outcome": "inactive"},
      {"compound": "O=c1cc(-c2ccc(O)cc2)oc2cc(O)cc(O)c12", "AC50": "7.35 µM (active)"},
      {"compound": "O=C(O)C1=NN(c2ccc(S(=O)(=O)O)cc2)C(=O)C1", "outcome": "inactive"},
      {"compound": "CCCc1ccc(O)cc1", "outcome": "inactive"},
      {"compound": "C[C@]12CC[C@@H]3c4ccc(O)cc4CC[C@H]3[C@@H]1CC[C@@H]2O", "outcome": "inactive"},
      {"compound": "NC(N)=S", "outcome": "inactive", "AC50": "10.4 µM (active)"},
      {"compound": "COc1ccccc1O", "outcome": "inactive"},
      {"compound": "O=c1cc[nH]cc1", "outcome": "inactive"},
      {"compound": "CC1=CCC(=C(C)C)CC1", "outcome": "inactive"},
      {"compound": "CCCCCCCCOC(=O)c1ccc(O)cc1", "outcome": "inactive"},
      {"compound": "CCCCCCCCCCCCOCCOS(=O)(=O)O", "outcome": "inactive"},
      {"compound": "CCCCCCCCCCCCS", "outcome": "inactive"},
      {"compound": "CCCCC/C=C\\C=C\\C(=O)OCC", "outcome": "inactive"},
      {"compound": "O=C(c1ccc(OCCN2CCCCC2)cc1)c1c(-c2ccc(O)cc2)sc2cc(O)ccc12", "outcome": "inactive"},
      {"compound": "O=C1OC2(c3ccc(O)cc3Oc3cc(O)ccc32)c2ccccc21", "outcome": "inactive"},
      {"compound": "O=C(O)CS", "outcome": "inactive"},
      {"compound": "CCCc1ccc(N)cc1", "outcome": "inactive"},
      {"compound": "CN1CCc2cccc3c2[C@H]1Cc1ccc(O)c(O)c1-3", "AC50": "12.5 µM (active)"},
      {"compound": "CC(=O)OC/C=C(C)/C=C/C=C(C)/C=C/C1=C(C)CCCC1(C)C", "outcome": "inactive"},
      {"compound": "O=Cc1ccccc1O", "outcome": "inactive"},
      {"compound": "CCC(C)(C)C1CCC(=O)CC1", "outcome": "inactive"},
      {"compound": "C#C[C@]1(O)CC[C@H]2[C@@H]3CCc4cc(O)ccc4[C@H]3CC[C@@]21C", "outcome": "inactive"},
      {"compound": "CC(C)(C)c1cccc(O)c1", "outcome": "inactive"},
      {"compound": "CN(C)C(=O)Nc1ccccc1", "outcome": "inactive"},
      {"compound": "Cc1cccc(O)c1", "outcome": "inactive"},
      {"compound": "[O-]/[N+](=N\\O)c1ccccc1", "AC50": "31.7 µM (active)"},
      {"compound": "CCCCCCOc1ccc(O)cc1", "AC50": "53.8 µM (active)"}
    ]}
  ]
}
